# D2 PAM-1 – positive allosteric modulators of human D2 dopamine receptor. HEK293 T-REx D2, calcium flux, EC20 dopamine potentiation. actives 0.34% (n = 340,000). potentiation, % at 10 µM. AID 485347. P14416;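 active = potentiation over 3 SD above the plate norm, cut at about 30% in these data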; note: 0% is about no effect
# Target sequence (P14416 whole entry, looked up): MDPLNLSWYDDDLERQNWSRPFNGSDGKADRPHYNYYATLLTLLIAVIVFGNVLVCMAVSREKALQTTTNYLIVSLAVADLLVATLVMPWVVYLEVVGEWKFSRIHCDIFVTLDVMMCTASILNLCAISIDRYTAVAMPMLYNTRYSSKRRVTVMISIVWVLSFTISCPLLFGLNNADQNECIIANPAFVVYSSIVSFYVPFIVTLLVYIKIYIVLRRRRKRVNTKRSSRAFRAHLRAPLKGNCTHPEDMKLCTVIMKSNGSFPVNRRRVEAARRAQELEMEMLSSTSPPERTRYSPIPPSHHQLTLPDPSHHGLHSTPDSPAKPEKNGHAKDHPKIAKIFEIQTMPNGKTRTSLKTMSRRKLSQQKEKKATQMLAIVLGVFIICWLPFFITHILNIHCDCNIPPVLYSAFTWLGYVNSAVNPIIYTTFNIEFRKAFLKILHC
#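 Potentiation of an EC20 dopamine calcium response measured kinetically over 180 s, after a preceding 180 s compound-only read flagging agonists. Cells: inducible Hek293 Trex D2 line, 4000/well, cultured overnight at 30 C before dye loading.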
# D2 antag – antagonists of human D2 dopamine receptor | HEK293 TREx D2 cells, calcium flux, dopamine EC80 | inhibition, % at 10 µM | actives 2% (n = 340,000) | AID 485344; in the data active = inhibition above about 30%; inactive = below that, where a call was filed; note: 0% is about no effect
#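 Cells plated overnight at 30 C with tetracycline; no-wash calcium dye, 30–90 min RT; 10 s baseline; compound pinned; 180 s read; EC80 dopamine added; another 180 s read.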
# D2 ag-1 – agonists of human D2 dopamine receptor; P14416; HEK293 T-REx D2 cells, calcium flux agonist mode; activation, % at 2 µM; actives 0.53% (n = 340,000); AID 485358;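 active = activation over 3 SD above normal in the single-dose calcium agonist read, cut at about 30% in these data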; note: 0% is about no effect
#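 Calcium-flux readout, 1 cycle/sec over 180 s following compound pin transfer, in inducible HEK293 Trex D2 cells (force-coupled); dopamine controls included. Positive calcium responses during this window marked compounds as potential agonists.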
# D2 PAM-2 – potentiates the human D2 dopamine receptor allosterically; DiscoveRx D2 beta-arrestin cells, luminescence, 90 min; 100% = 57 uM dopamine signal; potentiation, % (no concentration beside the values); actives 0.23% (n = 360,000); in the data active = potentiation above about 50%
#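 D2 cells co-treated with compound plus 50 nM dopamine (EC20) for 90 min at 37 deg C to detect potentiation. Beta-arrestin recruitment was read as enzyme-fragment luminescence after 1 h at ambient temperature. Full response was set by 57 uM dopamine.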
# D2 ag-2 – activates the human D2 dopamine receptor; P14416; DiscoveRx PathHunter D2 beta-arrestin, luminescence, 90 min; 100% = 57 uM dopamine signal; activation, % (no concentration beside the values); actives 0.084% (n = 360,000); in the data active = activation above about 40%
#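 Agonist mode: compounds alone added to overnight-plated D2 PathHunter cells for 90 min at 37 C, with 57 uM final dopamine (EC100) defining full response. Beta-arrestin recruitment detected by chemiluminescent reagent, read after 1 h at ambient temperature.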
# Numbers without * were called inactive; u = inconclusive; x = no result shown. Only some compounds are listed: those with a hit (about 2.4% of all), similar ones and a draw of the others.
SMILES,D2 PAM-1,D2 antag,D2 ag-1,D2 PAM-2,D2 ag-2
CCOC(=O)c1c(NC(=O)COC(=O)CNC(=O)c2ccc(Cl)cc2Cl)sc(C(=O)N(C)C)c1C,32*,9,-1,-5,-1
Cc1cc(=O)n2[nH]c(C)c(-c3ccccc3)c2n1,-16,6,3,-36,-4
CN(C)C(=O)c1ccc2c(c1[N+](=O)[O-])C(=O)c1ccccc1C2=O,x,x,x,68*,u
Cc1ccc(N2CC(NC(=O)C3CCCCC3)CC2=O)cc1C (centres undefined),-3,x,0,x,x
Cn1c(SCC(=O)c2ccc(F)cc2)nnc1-c1ccccc1Br,1,x,-1,x,x
Cc1ccc(-c2nnc(Sc3nc4ccccc4o3)c3ccccc23)cc1,9,15,1,-6,-1
COc1ccc(NC(=O)N2CCC(C(=O)c3ccc4c(c3)OCCO4)CC2)cc1,33*,7,-1,-4,-2
Fc1ccc(Nc2nc3ccccc3s2)cc1,-5,33*,1,-36,3
COc1cccc(NC(=O)N2C3CCCC2CC(NC(=O)C2CC2)C3)c1 (centres undefined),-11,34*,1,-4,-4
COc1ccc(-n2c(SCc3ccccc3F)nc3c([nH]c4ccccc43)c2=O)cc1,-6,x,-1,x,x
CC(C)Oc1ccc(CNC(=O)CCCN2C(=O)c3cccnc3Oc3ccc(Cl)cc32)cc1,4,x,-1,x,x
Cc1ccsc1C(=O)Nc1ccccc1N1CCOCC1,-8,38*,0,10,-3
COc1ccc(CCC(=O)Nc2ccc(C)c(S(=O)(=O)N(C)C)c2)cc1OC,7,-19,0,-10,-2
Cc1cccc(N2C(=O)c3cccc4c(N)ccc(c34)C2=O)c1,3,7,117*,2,4
Cc1ccc(NC(=O)CSc2nnc(-c3cnccn3)n2Cc2ccco2)cc1,-7,32*,-4,-14,-2
COc1ccc(N2CCN(C(=O)CSc3nc(-c4ccc(C(C)C)cc4)no3)CC2)cc1,-2,x,1,x,x
Cc1cc(C)cc(NC(=O)Nc2ccc(-n3ccc(C(F)(F)F)n3)cc2)c1,-13,11,2,-7,5
CC(C)N(Cc1ccccc1)C(=O)CN1C(=O)CSc2ccc(S(=O)(=O)N3CCCC3)cc21,3,x,x,x,x
N=c1c(C(=O)NCc2ccco2)cc2c(=O)n3ccccc3nc2n1Cc1ccccc1,-22,38*,0,-32,-3
O=C(NCc1ccco1)c1ccc(S(=O)(=O)N2CCCc3ccccc32)cc1,-13,40*,3,-4,1
Cn1c(-c2ccccc2)cnc1SCC(=O)N1CCCc2ccccc21,-9,-15,0,-8,-2
COc1ccc(CCNC(=O)c2nonc2N)cc1OC,-1,7,0,-15,1
CCCCn1c(CNC(=O)C23CC4CC(CC(C4)C2)C3)nnc1SCC(=O)Nc1nnc(C)s1,-4,6,0,-4,-3
COc1cccc2cc(C(C)N(CCCN3CCOCC3)C(=S)Nc3cccc(C)c3)oc12 (centres undefined),-13,14,-1,-16,-6
COCCN(C(=O)Cc1coc2cc(C)c(C)cc12)c1c(N)n(Cc2ccccc2)c(=O)[nH]c1=O,1,4,0,-6,0
SMILES,D2 PAM-1,D2 antag,D2 ag-1,D2 PAM-2,D2 ag-2
CCOc1ccccc1N1C(=O)CC(N(O)c2ccccc2)C1=O (centres undefined),27,-13,1,4,u
COC(=O)C1=C(C(=O)OC)SC(=C2C(=S)C(C)(C)N(C(=O)CC(C)C)c3ccccc32)S1,9,30*,0,-12,0
CC(C)(C)c1ccc(OCc2nc(-c3ccccn3)no2)c(Br)c1,7,38*,0,-21,0
COc1ccc(CCNC(=O)CCn2c(=O)c3cccn3c3ccc(F)cc32)cc1OC,3,x,1,x,x
COc1ccc(-c2noc(-c3ccc(NCc4ccccc4OC)c([N+](=O)[O-])c3)n2)cc1,-9,x,3,x,x
COc1ccc(-c2nnc(SCC(=O)c3[nH]c(C)c(C(C)=O)c3C)o2)cc1,38*,-8,0,-4,1
Cc1nn(Cc2ccccc2)c(C)c1NC(=O)c1noc2c1CCc1ccccc1-2,31*,-4,0,-4,0
N#C/C(=C\c1ccc(N2CCOCC2)o1)C(=O)NCCc1ccccc1,3,46*,21,-7,6

# Assay outcomes (PubChem)
